Compounds without any hit were thinned out: in the full panel of roughly 83,000, 20% have a hit.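 Single-dose data. Exposure time 48 hours. Values below 10 considered active.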 Values without a mark were called inactive. Activity calls are given as the source filed them.
How the values were obtained:
Assay in all cases: NCI-60 one-dose screen, 48 h (100 = growth as untreated, 0 = no growth, -100 = all killed)
Conditions in all cases: 10 µM unless noted
[1] = tested on: NCI-H23 lung
[2] = tested on: NCI-H226 lung
[3] = tested on: NCI-H322M lung
[4] = tested on: HOP-62 NSCLC
[5] = tested on: NCI-H460 lung
[6] = tested on: NCI-H522 lung
[7] = tested on: A549/ATCC NSCLC
[8] = tested on: 786-0 renal
[9] = tested on: COLO 205 colon
[10] = tested on: DU-145 prostate
[11] = tested on: K-562 leukemia
[12] = tested on: MALME-3M melanoma
[13] = tested on: MDA-MB-231 breast
[14] = tested on: RXF 393 renal
[15] = tested on: SF-268 CNS
[16] = tested on: SF-295 CNS
[17] = tested on: SF-539 CNS
[18] = tested on: UACC-257 melanoma
[19] = tested on: M14 melanoma

## Nc1nc(-c2cccc([N+](=O)[O-])c2)c(N=Nc2ccc([N+](=O)[O-])cc2Cl)s1
[1]
  growth: 0.802% (active)
[2]
  growth: -2.56% (active)
[3]
  growth: 13.8%
[4]
  growth: 21.9%
[5]
  growth: 1.77% (active)
[6]
  growth: -3.73% (active)
[7]
  growth: 15.2%
[8]
  growth: 3.66% (active)
[9]
  growth: -61.6% (active)
[10]
  growth: 19.6%
[11]
  growth: 10.7%
[12]
  growth: -3.18% (active)
[13]
  growth: 12.2%
[14]
  growth: -31.1% (active)
[15]
  growth: 20.5%
[16]
  growth: -18.4% (active)
[17]
  growth: 16.9%
[18]
  growth: -8.89% (active)
[19]
  growth: 4.9% (active)

## Nc1ncc(-c2ccc(NS(=O)(=O)c3ccc(Cl)c(Cl)c3)cc2)[nH]1
[1]
  growth: 95.9%
[2]
  growth: 87.3%
[3]
  growth: 97%
[4]
  growth: 113%
[5]
  growth: 93.6%
[6]
  growth: 92.7%
[7]
  growth: 92.5%
[8]
  growth: 93.8%
[9]
  growth: 109%
[10]
  growth: 103%
[11]
  growth: 89.7%
[12]
  growth: 85.3%
[13]
  growth: 91.2%
[14]
  growth: 95.4%
[15]
  growth: 75.1%
[16]
  growth: 90.8%
[17]
  growth: 88.1%
[18]
  growth: 87.7%
[19]
  growth: 95.5%

## Cn1cc(-c2nc(N)nnc2-c2c[nH]c3ccccc23)c2cc(Br)ccc21
[1]
  growth: 17%
[2]
  growth: 60.3%
[3]
  growth: 41.9%
[4]
  growth: 45.9%
[5]
  growth: 12.6%
[6]
  growth: -2.27% (active)
[7]
  growth: 50.8%
[8]
  growth: 43.5%
[9]
  growth: 9.53% (active)
[10]
  growth: 18.6%
[11]
  growth: 11.6%
[12]
  growth: 40.8%
[13]
  growth: 34.2%
[14]
  growth: 7.61% (active)
[15]
  growth: 39.6%
[16]
  growth: -7.74% (active)
[17]
  growth: 6.14% (active)
[18]
  growth: 72.1%
[19]
  growth: 6.36% (active)

## CCOC(=O)c1c(Nc2ccccc2)nn2c(-c3ccccc3)ccnc12
[1]
  growth: 86.2%
[2]
  growth: 85.3%
[3]
  growth: 94.2%
[4]
  growth: 101%
[5]
  growth: 97.9%
[6]
  growth: 87.9%
[7]
  growth: 92.4%
[8]
  growth: 86.6%
[9]
  growth: 99.5%
[10]
  growth: 97.5%
[11]
  growth: 63.8%
[12]
  growth: 105%
[13]
  growth: 82.4%
[15]
  growth: 113%
[16]
  growth: 92.9%
[17]
  growth: 92.5%
[18]
  growth: 112%
[19]
  growth: 110%

## COC(=O)c1[nH]nc2c1C1(C(=O)c3cccc4cccc1c34)C(C#N)=C(N)O2 (stereo not given)
[1]
  growth: 95%
[2]
  growth: 91.8%
[3]
  growth: 94.1%
[4]
  growth: 97.5%
[5]
  growth: 105%
[6]
  growth: 100%
[7]
  growth: 98.2%
[8]
  growth: 99.5%
[9]
  growth: 110%
[10]
  growth: 104%
[11]
  growth: 91.2%
[12]
  growth: 103%
[13]
  growth: 91.4%
[14]
  growth: 93.5%
[15]
  growth: 84.1%
[16]
  growth: 104%
[17]
  growth: 101%
[18]
  growth: 103%
[19]
  growth: 108%

## COc1ccc(CCN2C(=O)CSC2=S)cc1
[1]
  growth: 103%
[2]
  growth: 115%
[3]
  growth: 99.4%
[4]
  growth: 104%
[5]
  growth: 103%
[6]
  growth: 69.3%
[7]
  growth: 102%
[8]
  growth: 87.3%
[9]
  growth: 117%
[10]
  growth: 41%
[11]
  growth: 51.4%
[12]
  growth: 98%
[13]
  growth: 79.6%
[14]
  growth: 89.7%
[15]
  growth: 100%
[16]
  growth: 97.6%
[17]
  growth: 84.7%
[18]
  growth: 98.9%
[19]
  growth: 101%

## O=C(c1ccc(O)c(C(=O)N2Cc3ccc(OCCC[P+](c4ccccc4)(c4ccccc4)c4ccccc4)cc3C2)c1)N1Cc2cccc(F)c2C1
[1]
  growth: 87.3%
[2]
  growth: 92.3%
[3]
  growth: 94.3%
[4]
  growth: 102%
[5]
  growth: 69.7%
[6]
  growth: 72.9%
[7]
  growth: 99.8%
[8]
  growth: 98.5%
[9]
  growth: 52.3%
[10]
  growth: 99%
[11]
  growth: 27.1%
[12]
  growth: 73.2%
[13]
  growth: 92.9%
[14]
  growth: 96.4%
[15]
  growth: 92.7%
[16]
  growth: 84.9%
[17]
  growth: 55.6%
[18]
  growth: 48.5%
[19]
  growth: 95.1%

## COc1ccccc1-n1cc(C#N)c(N)c1C(=O)c1ccc(C)cc1
[1]
  growth: 89.4%
[2]
  growth: 98.4%
[3]
  growth: 90.8%
[4]
  growth: 77.7%
[5]
  growth: 101%
[6]
  growth: 64%
[7]
  growth: 89.8%
[8]
  growth: 94.8%
[9]
  growth: 95.6%
[10]
  growth: 99.2%
[11]
  growth: 28.4%
[13]
  growth: 90.9%
[14]
  growth: 76.6%
[15]
  growth: 90.6%
[16]
  growth: 74.1%
[17]
  growth: 97%
[18]
  growth: 78.3%
[19]
  growth: 59.8%

## O=C(CN1CCN(c2cc(=O)n(-c3ccccc3)c3ccccc23)CC1)Nc1ccc(F)cc1
[1]
  growth: 57.5%
[2]
  growth: 63.6%
[3]
  growth: 83.6%
[4]
  growth: 83%
[5]
  growth: 71.1%
[6]
  growth: 66.1%
[7]
  growth: 74.7%
[8]
  growth: 81.9%
[9]
  growth: 85.3%
[10]
  growth: 68.5%
[11]
  growth: 37.3%
[13]
  growth: 63%
[14]
  growth: 71.9%
[15]
  growth: 69.2%
[16]
  growth: 71.8%
[17]
  growth: 76.6%
[18]
  growth: 49.7%

## CCO/C=N/C1=C(C#N)C(c2ccc(F)cc2)c2sc3c(C)cccc3c2O1 (stereo not given)
[1]
  growth: 27.1%
[2]
  growth: 54.3%
[3]
  growth: 37.6%
[4]
  growth: 28.3%
[5]
  growth: 4.32% (active)
[6]
  growth: 7.88% (active)
[7]
  growth: 22.4%
[8]
  growth: 20.2%
[9]
  growth: 15.5%
[10]
  growth: 12.4%
[11]
  growth: 10.4%
[13]
  growth: 17.8%
[14]
  growth: 0.223% (active)
[15]
  growth: 38.3%
[16]
  growth: -6.89% (active)
[17]
  growth: -10.1% (active)
[18]
  growth: 69%

## Cc1cccc(/C=C/C(=O)Nc2ncc(Cc3cccc(C)c3)s2)c1
[1]
  growth: 30.4%
[2]
  growth: 17.7%
[3]
  growth: 39.9%
[4]
  growth: 32.1%
[5]
  growth: 8.64% (active)
[6]
  growth: -43.2% (active)
[7]
  growth: 31.1%
[8]
  growth: 21.3%
[9]
  growth: -0.745% (active)
[10]
  growth: 8.51% (active)
[11]
  growth: 11.9%
[12]
  growth: 33.6%
[13]
  growth: 38.8%
[15]
  growth: 48.2%
[16]
  growth: -1.79% (active)
[17]
  growth: 4.05% (active)
[18]
  growth: 38.3%
[19]
  growth: 0.505% (active)

## Nc1nc(-c2cccc([N+](=O)[O-])c2)c(N=Nc2cccc([N+](=O)[O-])c2)s1
[1]
  growth: -25.6% (active)
[2]
  growth: 14.9%
[3]
  growth: 64.6%
[4]
  growth: 16.5%
[5]
  growth: 4.2% (active)
[6]
  growth: -12% (active)
[7]
  growth: 17.5%
[8]
  growth: -70.4% (active)
[9]
  growth: 106%
[10]
  growth: 56.7%
[11]
  growth: 81.9%
[12]
  growth: 52.4%
[13]
  growth: 19.5%
[14]
  growth: -64.5% (active)
[15]
  growth: 14.7%
[16]
  growth: 1.91% (active)
[17]
  growth: -26.4% (active)
[18]
  growth: 88.6%
[19]
  growth: 14.9%

## C[C@@H]1C[C@H]2C(=O)O[C@@H](C)C(NC(=O)[C@H](Cc3cc(F)cc(F)c3)NC(=O)Nc3ccc(C4CC4)cc3F)C(=O)N3CCC[C@H]3C(=O)N3CCCC[C@H]3C(=O)N[C@@H](CO)C(=O)N2C1 (stereo not given in full)
[1]
  growth: 34%
[2]
  growth: -5.28% (active)
[3]
  growth: 48.3%
[4]
  growth: 33.3%
[5]
  growth: 14.4%
[6]
  growth: 13.2%
[7]
  growth: 25.7%
[8]
  growth: 40.4%
[9]
  growth: -38.3% (active)
[10]
  growth: 25.6%
[11]
  growth: 18.6%
[12]
  growth: 36.9%
[13]
  growth: 33.9%
[15]
  growth: 31.4%
[16]
  growth: 11.4%
[17]
  growth: 35.4%
[18]
  growth: 11.5%
[19]
  growth: 27.4%

## COc1ccc(CCOc2cc3c(cc2OC)CCN(C(=O)NCc2cocn2)C3c2ccc(C)cc2C)cc1 (stereo not given)
[1]
  growth: 11.4%
[2]
  growth: 34.3%
[3]
  growth: 46%
[4]
  growth: 8.99% (active)
[5]
  growth: 3.64% (active)
[6]
  growth: -41.2% (active)
[7]
  growth: 7.81% (active)
[8]
  growth: 5.15% (active)
[9]
  growth: -62% (active)
[10]
  growth: 14.1%
[11]
  growth: 10%
[12]
  growth: 52.2%
[13]
  growth: 20.5%
[14]
  growth: 1.12% (active)
[15]
  growth: 21.2%
[16]
  growth: 12.8%
[17]
  growth: 1.43% (active)
[18]
  growth: 38%
[19]
  growth: 11.7%

## O=C(CSc1nc2ccccc2c(=O)n1-c1ccccc1)Nc1cccc(C(=O)/C=C/c2ccccc2)c1
[1]
  growth: 102%
[2]
  growth: 83.1%
[3]
  growth: 102%
[4]
  growth: 99%
[5]
  growth: 91.6%
[6]
  growth: 92%
[7]
  growth: 80.1%
[8]
  growth: 98.5%
[9]
  growth: 106%
[10]
  growth: 94.8%
[11]
  growth: 70.1%
[12]
  growth: 101%
[13]
  growth: 94.3%
[14]
  growth: 83.1%
[15]
  growth: 94.8%
[16]
  growth: 98%
[17]
  growth: 98.8%
[18]
  growth: 99.8%
[19]
  growth: 97.5%

## CCNC(=O)N1CCc2cc(OC)c(OCCc3ccc(OC)nc3)cc2C1c1ccc(C)cc1C (stereo not given)
[1]
  growth: 13%
[2]
  growth: 33.2%
[3]
  growth: 38%
[4]
  growth: 21.8%
[5]
  growth: 1.74% (active)
[6]
  growth: -34% (active)
[7]
  growth: 4.74% (active)
[8]
  growth: 6.15% (active)
[9]
  growth: 7.67% (active)
[10]
  growth: 12%
[11]
  growth: 11%
[12]
  growth: 51.5%
[13]
  growth: 15%
[14]
  growth: 2.44% (active)
[15]
  growth: 20.7%
[16]
  growth: 7.92% (active)
[17]
  growth: 5.2% (active)
[18]
  growth: 41.9%
[19]
  growth: 12.9%

## c1cn2c(ccc3nc(-c4cn[nH]c4)c4c(c32)CCCC4)n1
[1]
  growth: 69.2%
[2]
  growth: 73.6%
[3]
  growth: 75.8%
[4]
  growth: 71.8%
[5]
  growth: 43.9%
[6]
  growth: 62.8%
[7]
  growth: 62.5%
[8]
  growth: 55.3%
[9]
  growth: 95.5%
[10]
  growth: 52%
[11]
  growth: 85.6%
[12]
  growth: 29%
[13]
  growth: 77.1%
[14]
  growth: 43.6%
[15]
  growth: 77.5%
[16]
  growth: 42.6%
[17]
  growth: 63.9%
[18]
  growth: 63.5%
[19]
  growth: 32.1%
